# From the supplement of paper PMC10849652
# About 8,800 targets were measured; listed, in parts, are those with a hit and a random draw of the rest. About 0.5% of all pairs of compound and target were hits. Unmarked numbers belong to inactive results.
# Key:
# Assay in all cases: log2 fold change, soluble protein after heating vs DMSO (PISA); higher = thermal stabilisation; K562 lysate, 10 uM; active = over 0.2 and 3.5 SD of the protein, either way, in both replicates (recomputed)
# [1] = compound: C#Cc1cccc(Nc2ncnc3cc(OCCOC)c(OCCOC)cc23)c1 [erlotinib]
# Summary of the method: (§1)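 Soluble protein was defined as the supernatant remaining after 21,000xg for 90 min, following pooling of heated aliquots and adjustment to 0.5% NP-40 at 4°C. Before that, crude K562 extract at 1 mg/mL protein in PBS pH 7.4 with 1 mM MgCl2 was treated with 10 μM compound for 30 min and heated for 3 min across 48°C-58°C. Quantification used TMTpro 16plex LC-MS/MS with channel sums equalised, and values are log-two fold changes in thermal stability relative to solvent controls from duplicates.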
# [2] = compound: C/C(=N\NC(=O)C1=CC(=CC=C1)S(=O)(=O)N2CCOCC2)/C3=C(C=CC(=C3)Cl)O
# Summary of the method: as §1
# [3] = compound: C1=CC(=CC=C1C2=NC3=C(N2)C=C(C=C3)C(=O)N)OC4=CC=C(C=C4)Cl
# Summary of the method: as §1
# [4] = compound: C1=CC2=C(C=CC(=C2)/C=C\3/C(=O)NC(=NCC4=CC=CS4)S3)N=C1
# Summary of the method: as §1
# [5] = compound: C1=CC2=NC=CN=C2C=C1/C=C/3\C(=O)NC(=O)S3
# Summary of the method: as §1
# [6] = compound: C1=CC=C(C=C1)C2=NC(=C(N2)C3=CC=NC=C3)C4=CC(=C(C=C4)Cl)O
# Summary of the method: as §1
# [7] = compound: C1=CC=C2C(=C1)C3=NNC4=CC=CC(=C43)C2=O
# Summary of the method: as §1
# [8] = compound: C1CCN(C1)C(=O)NC2=CC=CC(=C2)NC3=NC=C(C(=N3)NCCC4=CN=CN4)Br
# Summary of the method: as §1
# [9] = compound: C1CN(CCC1(CC2=CC=C(C=C2)Cl)N)C3=NC=NC4=C3C=CN4
# Summary of the method: as §1
# [10] = compound: C1COCCN1CCN2C3=CC=CC=C3N=C2NC(=O)C4=CC(=CC=C4)[N+](=O)[O-] [IRAK-1-4 Inhibitor I]
# Summary of the method: as §1
# [11] = compound: C=CC(=O)N1CCC[C@@H](n2nc(-c3ccc(Oc4ccccc4)cc3)c3c(N)ncnc32)C1 [ibrutinib]
# Summary of the method: as §1
# [12] = compound: CC(=O)c1cnc2ccc(-c3cc(Cl)c(O)c(Cl)c3)nc2c1N[C@H]1CC[C@H](CN(C)C)CC1
# Summary of the method: as §1
# [13] = compound: CC(C)(C)Cn1c(N)nc2ccc(-c3[nH]c(C(C)(C)C)nc3-c3ccc(F)cc3)nc21 [ralimetinib]
# Summary of the method: as §1
# [14] = compound: CC(C)(O)CC(=O)NCCn1ccc2ncnc(Nc3ccc(Oc4cccc(C(F)(F)F)c4)c(Cl)c3)c21
# Summary of the method: as §1
# [15] = compound: CC(C)C1=C2N=C(C=C(N2N=C1)NCC3=CC=CC=C3)NCCCCCCN
# Summary of the method: as §1
# [16] = compound: CC1=C(C(CC(=O)N1)C2=CC=C(C=C2)C(F)(F)F)C(=O)NC3=C(C=C4C(=C3)C=NN4)F
# Summary of the method: as §1
# [17] = compound: CC1=C(C2=C(C=C1)C(=O)C3=CC=CC=C3N2CCCN)C
# Summary of the method: as §1
# [18] = compound: CC1=C(C=C(C=C1)NC(=O)C2=CC(=CC=C2)C(C)(C)C#N)NC3=CC4=C(C=C3)N=CN(C4=O)C
# Summary of the method: as §1
# [19] = compound: CC1=C(C=C(C=C1)NC(=O)C2=CC(=CC=C2)N(C)C)NC(=O)C3=CC=C(C=C3)O
# Summary of the method: as §1
# [20] = compound: CC1=CC=C(C=C1)SC2=C3C=C(SC3=CN=C2)C(=O)N
# Summary of the method: as §1
# Sequence of UniProt Q8TD19 (Q8TD19 whole entry, looked up): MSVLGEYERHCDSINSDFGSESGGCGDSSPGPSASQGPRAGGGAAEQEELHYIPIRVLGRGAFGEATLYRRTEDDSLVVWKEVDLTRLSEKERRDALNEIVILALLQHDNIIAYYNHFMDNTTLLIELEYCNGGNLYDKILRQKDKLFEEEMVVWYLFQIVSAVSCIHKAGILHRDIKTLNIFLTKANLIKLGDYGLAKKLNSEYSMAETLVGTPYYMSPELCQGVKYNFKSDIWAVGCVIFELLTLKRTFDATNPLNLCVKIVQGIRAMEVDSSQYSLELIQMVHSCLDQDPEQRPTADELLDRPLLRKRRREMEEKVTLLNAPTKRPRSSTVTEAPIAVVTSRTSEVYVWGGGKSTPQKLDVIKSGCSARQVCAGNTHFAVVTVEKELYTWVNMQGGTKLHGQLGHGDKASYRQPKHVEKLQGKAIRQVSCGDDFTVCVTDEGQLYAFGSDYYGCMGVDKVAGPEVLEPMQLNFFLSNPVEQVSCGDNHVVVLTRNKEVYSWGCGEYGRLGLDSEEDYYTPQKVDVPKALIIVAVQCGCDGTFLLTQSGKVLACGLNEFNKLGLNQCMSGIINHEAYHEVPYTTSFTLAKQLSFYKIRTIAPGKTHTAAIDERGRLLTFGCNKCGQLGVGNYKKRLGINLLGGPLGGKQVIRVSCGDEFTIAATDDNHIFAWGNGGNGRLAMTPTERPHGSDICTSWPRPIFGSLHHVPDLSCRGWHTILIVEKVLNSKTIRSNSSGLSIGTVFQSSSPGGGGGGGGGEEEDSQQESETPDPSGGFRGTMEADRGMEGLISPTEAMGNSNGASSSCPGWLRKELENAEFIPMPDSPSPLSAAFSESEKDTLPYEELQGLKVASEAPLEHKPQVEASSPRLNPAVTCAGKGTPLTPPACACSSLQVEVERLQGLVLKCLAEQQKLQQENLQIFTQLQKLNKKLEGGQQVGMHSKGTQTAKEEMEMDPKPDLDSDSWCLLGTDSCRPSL
# Sequence of UniProt P08651 (P08651 whole entry, looked up): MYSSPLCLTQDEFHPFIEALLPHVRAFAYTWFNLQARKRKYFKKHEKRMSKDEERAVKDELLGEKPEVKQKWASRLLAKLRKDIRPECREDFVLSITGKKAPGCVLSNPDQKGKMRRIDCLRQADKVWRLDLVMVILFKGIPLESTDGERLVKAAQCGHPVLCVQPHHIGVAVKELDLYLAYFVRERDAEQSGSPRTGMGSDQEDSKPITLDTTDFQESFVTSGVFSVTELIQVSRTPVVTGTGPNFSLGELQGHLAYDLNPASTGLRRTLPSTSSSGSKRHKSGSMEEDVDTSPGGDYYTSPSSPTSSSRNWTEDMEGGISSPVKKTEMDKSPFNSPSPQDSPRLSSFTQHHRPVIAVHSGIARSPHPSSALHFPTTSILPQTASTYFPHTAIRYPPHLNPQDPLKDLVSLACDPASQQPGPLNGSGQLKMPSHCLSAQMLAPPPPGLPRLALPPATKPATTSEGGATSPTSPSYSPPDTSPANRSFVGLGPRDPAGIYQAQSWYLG
# Sequence of UniProt Q9NZJ9 (Q9NZJ9 whole entry, looked up): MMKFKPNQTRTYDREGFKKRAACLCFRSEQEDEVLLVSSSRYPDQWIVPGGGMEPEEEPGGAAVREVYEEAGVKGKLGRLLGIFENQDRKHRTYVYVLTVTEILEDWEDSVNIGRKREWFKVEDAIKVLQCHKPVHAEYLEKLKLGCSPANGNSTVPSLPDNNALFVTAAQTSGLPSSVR
# Sequence of UniProt P52179 (P52179 whole entry, looked up): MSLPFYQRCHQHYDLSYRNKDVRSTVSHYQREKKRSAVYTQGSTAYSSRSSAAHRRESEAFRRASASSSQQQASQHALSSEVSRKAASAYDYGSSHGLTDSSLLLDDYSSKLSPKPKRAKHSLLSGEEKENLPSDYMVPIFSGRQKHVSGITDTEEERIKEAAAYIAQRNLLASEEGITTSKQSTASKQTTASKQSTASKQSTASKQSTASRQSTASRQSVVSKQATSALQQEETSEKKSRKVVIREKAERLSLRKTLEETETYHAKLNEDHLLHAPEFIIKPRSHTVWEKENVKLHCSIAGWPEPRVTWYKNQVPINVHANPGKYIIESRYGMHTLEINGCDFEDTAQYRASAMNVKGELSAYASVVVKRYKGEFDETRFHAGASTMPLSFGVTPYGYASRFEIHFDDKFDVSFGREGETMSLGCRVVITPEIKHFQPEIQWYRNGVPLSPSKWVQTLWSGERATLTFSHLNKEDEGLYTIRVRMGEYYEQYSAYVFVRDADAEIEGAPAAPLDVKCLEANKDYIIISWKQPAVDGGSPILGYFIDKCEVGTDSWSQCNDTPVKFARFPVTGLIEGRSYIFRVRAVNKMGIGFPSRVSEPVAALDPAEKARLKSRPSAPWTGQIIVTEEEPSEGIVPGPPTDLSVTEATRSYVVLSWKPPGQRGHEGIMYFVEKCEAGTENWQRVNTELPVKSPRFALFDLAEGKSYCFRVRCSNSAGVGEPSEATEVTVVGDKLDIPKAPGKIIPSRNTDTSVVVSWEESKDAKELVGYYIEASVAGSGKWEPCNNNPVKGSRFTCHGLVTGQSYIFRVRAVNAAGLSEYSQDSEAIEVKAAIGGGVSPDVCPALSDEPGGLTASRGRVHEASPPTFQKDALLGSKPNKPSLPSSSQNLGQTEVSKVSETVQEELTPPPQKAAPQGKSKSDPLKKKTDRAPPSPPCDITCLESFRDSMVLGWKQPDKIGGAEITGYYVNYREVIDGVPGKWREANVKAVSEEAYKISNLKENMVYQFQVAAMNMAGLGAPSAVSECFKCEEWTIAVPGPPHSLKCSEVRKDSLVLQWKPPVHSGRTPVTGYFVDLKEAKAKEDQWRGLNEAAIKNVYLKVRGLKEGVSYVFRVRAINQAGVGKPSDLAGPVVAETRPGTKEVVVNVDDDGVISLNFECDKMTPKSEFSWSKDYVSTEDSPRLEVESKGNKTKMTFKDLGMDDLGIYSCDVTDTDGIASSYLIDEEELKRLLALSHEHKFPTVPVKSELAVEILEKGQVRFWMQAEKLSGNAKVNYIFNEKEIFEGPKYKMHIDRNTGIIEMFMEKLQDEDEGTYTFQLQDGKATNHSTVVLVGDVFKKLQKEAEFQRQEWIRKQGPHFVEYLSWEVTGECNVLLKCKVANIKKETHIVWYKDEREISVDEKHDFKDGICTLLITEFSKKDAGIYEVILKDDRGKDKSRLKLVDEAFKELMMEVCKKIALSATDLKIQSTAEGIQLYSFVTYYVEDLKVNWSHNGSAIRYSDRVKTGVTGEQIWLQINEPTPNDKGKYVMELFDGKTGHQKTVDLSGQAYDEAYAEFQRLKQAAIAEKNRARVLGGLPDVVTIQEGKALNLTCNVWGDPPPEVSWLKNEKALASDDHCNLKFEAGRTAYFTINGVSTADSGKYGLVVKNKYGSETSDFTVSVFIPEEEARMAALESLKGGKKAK
# Sequence of UniProt Q8WUM0 (Q8WUM0 whole entry, looked up): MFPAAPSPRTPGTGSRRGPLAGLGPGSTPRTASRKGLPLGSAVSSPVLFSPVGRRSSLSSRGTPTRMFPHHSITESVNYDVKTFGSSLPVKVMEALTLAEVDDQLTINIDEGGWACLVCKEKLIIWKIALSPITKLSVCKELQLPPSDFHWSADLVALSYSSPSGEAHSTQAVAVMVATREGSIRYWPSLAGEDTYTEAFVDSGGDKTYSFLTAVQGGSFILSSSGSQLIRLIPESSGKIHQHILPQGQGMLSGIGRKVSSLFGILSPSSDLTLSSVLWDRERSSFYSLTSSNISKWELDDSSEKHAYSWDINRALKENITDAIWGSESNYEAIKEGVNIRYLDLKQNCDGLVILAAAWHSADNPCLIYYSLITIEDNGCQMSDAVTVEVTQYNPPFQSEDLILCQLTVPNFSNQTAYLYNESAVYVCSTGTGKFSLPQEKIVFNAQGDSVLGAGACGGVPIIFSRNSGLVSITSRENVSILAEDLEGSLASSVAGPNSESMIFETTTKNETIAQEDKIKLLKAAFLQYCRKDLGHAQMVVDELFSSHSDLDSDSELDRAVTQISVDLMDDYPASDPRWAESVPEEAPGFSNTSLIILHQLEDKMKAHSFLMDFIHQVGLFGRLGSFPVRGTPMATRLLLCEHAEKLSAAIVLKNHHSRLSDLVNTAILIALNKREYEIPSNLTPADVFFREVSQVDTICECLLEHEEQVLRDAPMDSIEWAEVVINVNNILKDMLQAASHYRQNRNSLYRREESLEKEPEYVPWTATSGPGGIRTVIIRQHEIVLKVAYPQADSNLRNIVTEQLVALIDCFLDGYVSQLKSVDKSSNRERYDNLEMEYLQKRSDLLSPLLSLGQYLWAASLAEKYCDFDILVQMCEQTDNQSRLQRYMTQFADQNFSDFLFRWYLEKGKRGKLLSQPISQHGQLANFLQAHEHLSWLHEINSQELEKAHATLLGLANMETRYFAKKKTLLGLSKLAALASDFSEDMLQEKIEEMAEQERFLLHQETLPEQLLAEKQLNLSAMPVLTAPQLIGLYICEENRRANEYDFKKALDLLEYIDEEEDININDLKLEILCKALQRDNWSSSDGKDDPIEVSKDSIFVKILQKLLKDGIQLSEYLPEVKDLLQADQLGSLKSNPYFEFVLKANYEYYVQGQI
# Sequence of UniProt P30419 (P30419 whole entry, looked up): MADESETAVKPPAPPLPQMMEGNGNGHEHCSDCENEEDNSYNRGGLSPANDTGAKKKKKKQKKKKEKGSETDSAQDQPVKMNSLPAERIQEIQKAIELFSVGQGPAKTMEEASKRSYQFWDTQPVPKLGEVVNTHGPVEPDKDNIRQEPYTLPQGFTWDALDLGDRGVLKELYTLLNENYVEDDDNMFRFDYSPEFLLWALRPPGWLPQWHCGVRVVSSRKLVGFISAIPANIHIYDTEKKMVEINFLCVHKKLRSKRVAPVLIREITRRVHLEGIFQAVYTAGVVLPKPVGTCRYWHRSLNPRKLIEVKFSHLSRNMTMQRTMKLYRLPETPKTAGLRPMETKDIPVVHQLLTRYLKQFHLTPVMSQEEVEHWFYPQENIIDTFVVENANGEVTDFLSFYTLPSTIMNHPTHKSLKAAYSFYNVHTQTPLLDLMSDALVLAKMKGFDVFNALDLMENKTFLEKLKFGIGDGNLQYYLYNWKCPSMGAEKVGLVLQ
Target,log2 fold change [1],log2 fold change [2],log2 fold change [3],log2 fold change [4],log2 fold change [5],log2 fold change [6],log2 fold change [7],log2 fold change [8],log2 fold change [9],log2 fold change [10],log2 fold change [11],log2 fold change [12],log2 fold change [13],log2 fold change [14],log2 fold change [15],log2 fold change [16],log2 fold change [17],log2 fold change [18],log2 fold change [19],log2 fold change [20]
NPTN (UniProt Q9Y639),-0.047,-0.02,-0.056,-0.421 (active),0.008,0.048,0.17,-0.003,0.007,0.064,0.069,0.026,0.042,-0.009,0.007,-0.02,-0.015,0.038,0.004,-0.046
NTMT1 (UniProt Q9BV86),0.002,0.031,0.02,0.055,-0.001,-0.002,0.014,0.021,0.042,-0.033,-0.025,0.022,-0.025,-0.018,0,-0.005,-0.01,-0.008,0.047,0.01
NMT1 (UniProt P30419),-0.027,-0.147,0.15,0.019,-0.021,-0.024,0.062,-0.012,-0.165,-0.027,-0.045,0.005,-0.001,0.014,0.022,-0.011,-0.009,-0.01,0.017,0.001
OSGEP (UniProt Q9NPF4),0.012,-0.002,0.041,-0.148,-0.236 (active),0.008,-0.058,0.009,-0.028,-0.022,-0.009,0.02,0.022,-0.03,-0.003,0,0.001,0.012,-0.057,-0.002
NUP133 (UniProt Q8WUM0),0.01,-0.016,0.006,0.019,-0.018,0.017,-0.023,-0.04,0.015,0.026,0.016,-0.015,0.006,0.045,-0.01,0.064,-0.02,0.01,0.009,-0.002
NOC2L (UniProt Q9Y3T9),-0.036,-0.013,-0.018,-0.029,0.027,0.031,0.077,-0.009,-0.004,-0.046,-0.047,0.015,0.047,-0.005,0.026,0.014,-0.074,-0.02,0.021,0.014
OSBP (UniProt P22059),-0.023,-0.056,0.037,-0.006,0.017,-0.031,-0.031,-0.016,0.016,-0.112,-0.007,0.003,-0.019,-0.007,-0.19,0.018,0.04,-0.103,0.011,-0.003
NOB1 (UniProt Q9ULX3),0.011,-0.028,0.012,-0.016,-0.02,0.023,-0.016,-0.016,-0.027,0.011,-0.005,0.018,-0.028,0.014,0.013,-0.001,-0.046,0.03,0.019,0.004
MYOM1 (UniProt P52179),-0.015,0.033,-0.062,-0.228,-0.076,-0.009,0.098,-0.023,0.142,0.503 (active),-0.017,0.016,0.254,0.026,-0.017,0.011,-0.156,0.052,-0.083,-0.025
NFIC (UniProt P08651),0.014,0.063,-0.044,0.025,0.001,-0.084,-0.082,-0.016,-0.032,0.052,-0.019,0.014,0.009,-0.058,0.235,-0.038,-0.044,0.049,0.04,-0.082
PARD3 (UniProt Q8TEW0),0.1,-0.288,0.051,-0.146,-0.029,0.021,0.007,0.067,0.017,0.028,0.026,0.134,-0.017,-0.011,0.001,0.011,0.006,0.116,0.01,-0.068
NUDT4 (UniProt Q9NZJ9),-0.043,0.233,-0.022,0.07,-0.055,-0.009,0.039,0.059,0.026,-0.026,0.091,0.022,0.074,0.067,-0.012,0.017,0.003,-0.105,-0.014,0.058
MRPS31 (UniProt Q92665),-0.015,-0.042,0.056,0.042,-0.021,-0.028,-0.048,-0.022,0.02,0.005,-0.01,-0.039,-0.006,-0.006,0,-0.01,-0.071,-0.006,-0.022,-0.006
NADK2 (UniProt Q4G0N4),0.005,-0.024,0.011,0.104,-0.026,-0.003,-0.017,-0.019,0.031,0.025,-0.017,-0.006,0.005,-0.03,-0.02,-0.007,0.008,0.024,0.023,0.042
NEK9 (UniProt Q8TD19),-0.008,0.038,-0.028,-0.022,-0.021,-0.013,0.154,0.083,-0.009,0.142,0.005,0.027,0.055,0,0.01,0.006,-0.01,0.012,0.009,0.016
MYH11 isoform 2 (UniProt P35749),-0.015,0.035,0.027,-0.002,-0.092,0.142,-0.038,-0.036,0.047,0.013,-0.051,-0.011,-0.094,-0.043,0.013,-0.019,-0.007,-0.043,0,-0.004
